According to PubChem BioAssay (EPA / NIEHS):
Calls of active or inactive are those of the source. The calls were made as follows: active = hit-call score of the fitted dose curve at least 0.9, where 1 is the maximum; inactive = score below 0.9.

What follows are compounds tested on Interleukin-1 alpha (IL1a), IL1A (gene 3552) (assay: BSK_LPS_IL1a: BioMAP Diversity Plus: LPS Assay for Interleukin-1 alpha (IL1a) Biomarker Activity (AID 2283080)). Details: primary human HUVEC with PBMC; actives raise or lower the signal.
Protocol: BSK_LPS is a cell-based, multiplexed-readout assay that uses umbilical vein endothelium and peripheral blood mononuclear cells, a human vascular primary cell co-culture, with measurements taken at 24 hours after chemical dosing in a 96-well plate.BSK_LPS_IL1a is an assay component measured in the BSK_LPS assay. It measures IL-a antibody related to regulation of gene expression using ELISA technology.Data from the assay component BSK_LPS_IL1a was analyzed into 1 assay endpoint. This assay endpoint, BSK_LPS_IL1a, was analyzed with bidirectional fitting relative to DMSO as the negative control and baseline of activity. Using a type of binding reporter, gain or loss-of-signal activity can be used to understand changes in the signaling as they relate to the gene IL1A. Furthermore, this assay endpoint can be referred to as a primary readout, because this assay has produced multiple assay endpoints where this one serves a signaling function. To generalize the intended target to other relatable targets, this assay endpoint is annotated to the cytokine intended target family, where the subfamily is interleukins.
The levels of cell surface (or secreted, indicated by the prefix "s") biomarker endpoints were measured by ELISA. Overt cytotoxicity to cells in confluent adherent cultures (all systems other than the BT system) was assessed by measuring total protein levels using sulforhodamine B (SRB) staining in parallel cultures at the time of biomarker measurements, indicated as SRB endpoints. For proliferation assays for adherent cell types, individual cell types are cultured at sub-confluence and relative cell numbers quantified by SRB staining at time points optimized for each system (48 h: 3C and CASM3C systems; 72 h: BT and HDF3CGF systems; 96 h: SAg system). SRB was performed by staining cells with 0.1% SRB after fixation with 10% TCA and reading wells at 560 nm.Viability and proliferation of PBMC (T cells) was quantified by Alamar Blue reduction for the SAg and BT systems. For PBMC viability (referred to as PBMC Cytotoxicity within the assay endpoint names), cells were plated (75,000/well in a 96-well plate) and then chemical samples added for 1 h before addition of activators, SEB and TSST-1 (20 ng/mL final concentration each). Cells were incubated for 90 h. Then, Alamar Blue (20 uL/well) (Invitrogen, Cat DAL1100) was added for 6 h, and the plates were read with a fluorescence microplate reader at 546/580 nm (excitation/emission). For PBMC proliferation, cells were plated and activated as above but incubated for only 16 h prior to addition of Alamar Blue. Plates were read after 6 h.

For `C=C(C)C(=O)O[C@H]1C[C@@H]2CC[C@@]1(C)C2(C)C`, which AC50 is on record?
Its AC50 is 25.8 µM (active).

Which outcome does the source give for `Nc1cc([N+](=O)[O-])ccc1Cl` here?
Its outcome is “inactive”.

For `Nc1cc([N+](=O)[O-])ccc1O`, which outcome is on record?
The outcome was “inactive”.

Which outcome does the source give for `CCCCCCCCC=O` here?
The outcome was “inactive”.

With `Cc1ccc(O)c(C(C)(C)C)c1` as the compound, how does the AC50 read?
The AC50 was 36.2 µM (active).

`O=C=NC1CCC(CC2CCC(N=C=O)CC2)CC1` (stereo not given) was tested. Which outcome did it give?
Its outcome is “inactive”.

Which outcome does the source give for `Cc1cc(C2(c3cc(C)c(O)cc3C)OS(=O)(=O)c3ccccc32)c(C)cc1O` here?
The outcome was “inactive”.

`CCCCCCCCCC=O` was tested. Which outcome did it give?
Its outcome is “inactive”.

`OC1OC[C@@H](O)[C@H](O)[C@H]1O` (stereo not given in full) was tested. Which outcome did it give?
The outcome was “inactive”.

`CCC(=O)OCc1ccccc1` was tested. Which outcome did it give?
The outcome was “inactive”.

Which outcome does the source give for `O=C1CCCCCCCCCCCCCCO1` here?
Its outcome is “inactive”.

How did the AC50 turn out when `CCn1c2ccccc2c2cc(N)ccc21` was run?
The AC50 was 0.653 µM (active).

For `C#C[C@]1(O)CC[C@H]2[C@@H]3CCC4=Cc5oncc5C[C@]4(C)[C@H]3CC[C@@]21C`, which outcome is on record?
Its outcome is “inactive”.

`CC(C)Oc1ccccc1O` was tested. Which outcome did it give?
The outcome was “inactive”.

With `Cc1ccc2n[nH]nc2c1` as the compound, how does the outcome read?
The outcome was “inactive”.

How did the outcome turn out when `CCCCCCCCCCCCCCCCCC(=O)OCC(CC)CCCC` (stereo not given) was run?
Its outcome is “inactive”.

With `O=C(O)c1cn(-c2ccc(F)cc2)c2cc(N3CCNCC3)c(F)cc2c1=O` as the compound, how does the outcome read?
The outcome was “inactive”.

With `CC(=O)[C@H]1CC[C@H]2[C@@H]3CC=C4C[C@@H](O)CC[C@]4(C)[C@H]3CC[C@]12C` as the compound, how does the outcome read?
The outcome was “inactive”.

`COC(=O)c1ccc(C)cc1` was tested. Which outcome did it give?
Its outcome is “inactive”.

With `C=C[Si](OCC)(OCC)OCC` as the compound, how does the outcome read?
The outcome was “inactive”.

`OC[C@H]1O[C@H](O[C@]2(CCl)O[C@H](CCl)[C@@H](O)[C@@H]2O)[C@H](O)[C@@H](O)[C@H]1Cl` was tested. Which outcome did it give?
Its outcome is “inactive”.

Which AC50 does the source give for `CC1COc2ccccc2N1C(=O)C(Cl)Cl` (stereo not given) here?
The AC50 was 13.2 µM (active).

With `CC[Si](OC(C)=O)(OC(C)=O)OC(C)=O` as the compound, how does the outcome read?
Its outcome is “inactive”.

For `c1ccc2c(c1)c1cccc3ccc4cccc2c4c31`, which outcome is on record?
Its outcome is “inactive”.

`N#Cc1ccc(CC(=NNC(=O)Nc2ccc(OC(F)(F)F)cc2)c2cccc(C(F)(F)F)c2)cc1` was tested. Which outcome did it give?
Its outcome is “inactive”.

For `CCc1c(C)cc(N)c(CC)c1N`, which outcome is on record?
Its outcome is “inactive”.

Which outcome does the source give for `CN(CCOc1ccc(CC2SC(=O)NC2=O)cc1)c1ccccn1` (stereo not given) here?
Its outcome is “inactive”.

`c1ccc2sc(SN(C3CCCCC3)C3CCCCC3)nc2c1` was tested. Which outcome did it give?
Its outcome is “inactive”.

Which outcome does the source give for `CCCCC(CC)COCCC#N` (stereo not given) here?
The outcome was “inactive”.

How did the outcome turn out when `NCCNCCN` was run?
The outcome was “inactive”.

`CNC[C@H](O)c1cccc(O)c1` was tested. Which outcome did it give?
Its outcome is “inactive”.

With `CC(=O)Nc1ccccc1O` as the compound, how does the outcome read?
The outcome was “inactive”.

`CC(=O)/C=C/C1=C(C)CCCC1(C)C` was tested. Which outcome did it give?
Its outcome is “inactive”.

Which AC50 does the source give for `BrC1CCC(Br)C(Br)CCC(Br)C(Br)CCC1Br` (stereo not given) here?
The AC50 was 4.58 µM (active).

With `O=[N+]([O-])c1cc(C(F)(F)F)ccc1Cl` as the compound, how does the outcome read?
Its outcome is “inactive”.

`O=C1OC2(c3cc(Br)c(O)c(Br)c3Oc3c2cc(Br)c(O)c3Br)c2c(Cl)c(Cl)c(Cl)c(Cl)c21` was tested. Which AC50 did it give?
The AC50 was 3.73 µM (active).

For `O=C(O)c1cn(C2CC2)c2cc(N3CCNCC3)c(F)cc2c1=O`, which outcome is on record?
Its outcome is “inactive”.

How did the AC50 turn out when `CCCCC/C=C/C=C/C=O` was run?
The AC50 was 29.2 µM (active).

With `C=CCOC(=O)CCC1CCCCC1` as the compound, how does the outcome read?
The outcome was “inactive”.

Which outcome does the source give for `CCCCC(CC)COC(=O)/C=C\C(=O)OCC(CC)CCCC` (stereo not given) here?
Its outcome is “inactive”.
